According to PubChem BioAssay (NCI):
About 79,000 compounds went through this panel and 15% of them were active in at least one assay; those are over-represented in the sample as a whole. Calls of active or inactive are those of the source. Cut-off read from the data, not from the text of the source: active = growth inhibition above about 70%; inactive = the rest.

Columns and labels:
[1] = NCI Yeast Anticancer Drug Screen. Data for the rad52 strain (AID 147);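 note: 0% = growth of vehicle-treated control cultures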; conditions: S. cerevisiae rad52 mutant growth inhibition, hits give high values
Method in brief: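 Yeast strain carrying a DNA damage repair alteration was exposed to test compounds. Growth inhibition was measured relative to vehicle-treated controls.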

[2] = NCI Yeast Anticancer Drug Screen. Data for the wt1 strain (AID 149);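 note: 0% = growth of vehicle-treated wt1 cultures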; conditions: S. cerevisiae wt1 strain (SPY 50644) growth inhibition, hits give high values
Method in brief: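 The wt1 strain was treated with compounds, and growth was compared with vehicle-treated cultures to give inhibition.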

[3] = NCI Yeast Anticancer Drug Screen. Data for the rad50EPP+ strain (AID 151);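 note: 0% = growth of vehicle-treated control cultures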; conditions: S. cerevisiae rad50 mutant strain, hits give high values
Method in brief: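 Yeast strain carrying rad50 alteration (rad50EPP+) exposed to compounds; growth inhibition measured relative to vehicle-treated controls.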

[4] = NCI Yeast Anticancer Drug Screen. Data for the rad50 strain (AID 155);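 note: 0% = growth of vehicle-only cultures of the same strain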; conditions: S. cerevisiae rad50 strain growth inhibition, hits give high values
Method in brief: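 Cells are treated with compound, grown, and their growth is then scored against vehicle-only cultures of the same repair-deficient yeast strain.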

[5] = NCI Yeast Anticancer Drug Screen. Data for the mec2-1 strain (AID 157); conditions: S. cerevisiae mec2-1 strain, hits give high values
Method in brief: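 mec2-1 yeast strain, carrying an alteration in DNA damage repair or cell cycle control, was exposed to compounds; growth inhibition was measured relative to vehicle-treated controls.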

[6] = NCI Yeast Anticancer Drug Screen. Data for the rad14 strain (AID 159);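 note: 0% = growth of vehicle-treated control cultures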; conditions: S. cerevisiae rad14 strain growth inhibition, hits give high values
Method in brief: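 Readout: yeast growth inhibition, referenced to vehicle-only cultures. Strain bears a defined alteration in DNA damage repair.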

[7] = NCI Yeast Anticancer Drug Screen. Data for the sgs1 mgt1 strain (AID 161);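 note: 0% = growth of cultures given vehicle only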; conditions: S. cerevisiae sgs1 mgt1 strain, hits give high values
Method in brief: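 Growth of a repair-deficient yeast mutant was monitored after compound treatment and expressed as inhibition relative to vehicle-treated cultures.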

[8] = NCI Yeast Anticancer Drug Screen. Data for the CLN2oe strain (AID 163);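 note: 0% = growth of vehicle-only control cultures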; conditions: S. cerevisiae CLN2oe strain, hits give high values
Method in brief: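 Yeast cells carrying a defined cell-cycle control alteration were exposed to test compounds. Growth inhibition was scored against vehicle-treated control cultures.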

[9] = NCI Yeast Anticancer Drug Screen. Data for the cln2 rad14 strain (AID 165);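 note: 0% = growth equal to vehicle treated cultures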; conditions: S. cerevisiae cln2 rad14 strain, hits give high values
Method in brief: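 Yeast carrying cln2 and rad14 alterations (cell cycle control and DNA damage repair) were exposed to compounds. Growth inhibition was measured against vehicle-treated controls.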

[10] = NCI Yeast Anticancer Drug Screen. Data for the bub3 strain (AID 167); conditions: S. cerevisiae bub3 mutant strain, hits give high values
Method in brief: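 Part of a panel of yeast mutants defective in DNA damage repair or cell cycle regulation. Each strain is grown with compound, and inhibition is calculated relative to solvent-treated cultures.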

[11] = NCI Yeast Anticancer Drug Screen. Data for the wt2 strain (AID 169);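 note: 0% = growth of vehicle-treated yeast cultures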; conditions: S. cerevisiae wt2 strain growth inhibition, hits give high values
Method in brief: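 Yeast cells were exposed to test compounds, and growth inhibition was measured relative to vehicle-treated controls.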

[12] = NCI Yeast Anticancer Drug Screen. Data for the mlh1 strain (AID 171);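 note: 0% = growth of vehicle-treated control cultures of the same strain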; conditions: S. cerevisiae mlh1 strain growth inhibition, hits give high values
Method in brief: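 Yeast carrying a defined genetic alteration in DNA damage repair or cell cycle control were exposed to test compounds. Growth inhibition was measured relative to vehicle-treated controls.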

[13] = NCI Yeast Anticancer Drug Screen. Data for the sgs1 strain (AID 173);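 note: 0% = growth of vehicle-only control cultures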; conditions: S. cerevisiae sgs1 mutant, hits give high values
Method in brief: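 Yeast mutant strains carrying defined defects in DNA damage repair or cell cycle control were exposed to test compounds. Growth inhibition was scored against vehicle-treated controls.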

[14] = NCI Yeast Anticancer Drug Screen. Data for the mlh1 rad18 strain (AID 175); conditions: S. cerevisiae mlh1 rad18 strain growth inhibition, hits give high values
Method in brief: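 Growth inhibition of the yeast strain was measured after compound exposure and expressed relative to vehicle-treated controls. The strain carries defined defects in DNA damage repair.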

[15] = NCI Yeast Anticancer Drug Screen. Data for the rad18 strain (AID 177); conditions: S. cerevisiae rad18 mutant growth inhibition, hits give high values
Method in brief: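 Yeast carrying a defined DNA damage repair alteration were exposed to compounds. Growth inhibition was expressed relative to vehicle-treated controls.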

[16] = at 5.0 µM (retest, dose inferred, filed as 0.5)
[17] = at 50.0 µM (retest, dose inferred, filed as 5.0)

Measured: growth inhibition

O=C1CSC(=S)N1Cc1ccc(Cl)cc1Cl
inactive: [1]; at 1.2 µM -4% | [1]; at 3.7 µM 8% | [2]; at 1.2 µM 1% | [2]; at 3.7 µM 24% | [3]; at 1.2 µM 12% | [4]; at 1.2 µM -6% | [4]; at 3.7 µM 26% | [4]; [16] 29% | [5]; at 1.2 µM 1% | [5]; at 3.7 µM -1% | [5]; [16] 10% | [6]; at 1.2 µM 3% | [6]; at 3.7 µM 20% | [7]; [16] 41% | [8]; at 1.2 µM -10% | [8]; at 3.7 µM -11% | [9]; [16] 0% | [10]; at 1.2 µM -9% | [10]; at 3.7 µM 15% | [10]; [16] 14% | [11]; at 1.2 µM 12% | [11]; at 3.7 µM 55% | [12]; at 1.2 µM -13% | [12]; at 3.7 µM 8% | [13]; at 1.2 µM 2% | [13]; at 3.7 µM 33% | [14]; [16] 66% | [15]; at 1.2 µM -6% | [15]; at 3.7 µM 27%
active: [1]; at 11.0 µM 98% | [1]; at 33.0 µM 99% | [1]; at 100.0 µM 98% | [2]; at 11.0 µM 99% | [2]; at 33.0 µM 99% | [2]; at 100.0 µM 97% | [3]; at 3.7 µM 72% | [3]; at 11.0 µM 97% | [3]; at 33.0 µM 99% | [3]; at 100.0 µM 98% | [4]; at 11.0 µM 99% | [4]; at 33.0 µM 99% | [4]; [17] 98% | [4]; at 50.0 µM 99.1% | [4]; at 100.0 µM 98% | [5]; at 11.0 µM 93% | [5]; at 33.0 µM 99% | [5]; [17] 99% | [5]; at 50.0 µM 99.3% | [5]; at 100.0 µM 99% | [6]; at 11.0 µM 99% | [6]; at 33.0 µM 100% | [6]; at 100.0 µM 99% | [7]; [17] 99% | [7]; at 50.0 µM 99.4% | [8]; at 11.0 µM 96% | [8]; at 33.0 µM 99% | [8]; at 100.0 µM 98% | [9]; [17] 99% | [9]; at 50.0 µM 98.8% | [10]; at 11.0 µM 99% | [10]; at 33.0 µM 99% | [10]; [17] 98% | [10]; at 50.0 µM 99.3% | [10]; at 100.0 µM 99% | [11]; at 11.0 µM 100% | [11]; at 33.0 µM 100% | [11]; at 100.0 µM 99% | [12]; at 11.0 µM 99% | [12]; at 33.0 µM 99% | [12]; at 100.0 µM 99% | [13]; at 11.0 µM 99% | [13]; at 33.0 µM 99% | [13]; at 100.0 µM 99% | [14]; [17] 98% | [14]; at 50.0 µM 97% | [15]; at 11.0 µM 99% | [15]; at 33.0 µM 99% | [15]; at 100.0 µM 98%
